Results as given in PubChem BioAssay (Tox21).
Inconclusive results are not listed. Calls of active or inactive are those of the source. Unless noted, calls come from the whole dose curve.

Legend:
[1] = Nuclear factor erythroid 2-related factor 2/antioxidant responsive element (Nrf2/ARE) small molecule agonists: luciferase reporter gene qHTS assay in human keratinocytes (AID 1919969); note: nearly all actives have a fitted effect of over 35% in size; note: potency is the fitted concentration of half-maximal effect
[2] = molecular target: Gonadotropin-releasing hormone receptor (Homo sapiens) (UniProt P30968); test: Human gonadotropin-releasing hormone receptor (GnRHR) small molecule agonists, calcium flux assay in GnRHR-HEK293 cells (AID 1920063); note: nearly all actives have a fitted effect of over 35% in size
In short: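 Stable human GnRHR HEK293 line. 18 h plating, then calcium dye for 1 h at 37 C. Agonist-mode compound addition from DMSO stocks; fluorescence monitored 3 min.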

[3] = molecular target: KiSS-1 receptor (Homo sapiens) (UniProt Q969F8); test: Human kisspeptin (KISS1R) small molecule agonists, calcium flux assay in KISS1R-HEK293 cells (AID 1920064; active = well fitted activation curve with a large enough effect in the repeat runs)
In short: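 After overnight (18 h) culture at 37 C/5% CO2, human KISS1R-HEK293 cells received calcium dye for 1 h, then test compound; emission at 540 nm (excitation 480 nm) was tracked for 3 min.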

[4] = G protein-coupled receptor (GPCR) small molecule agonists, calcium flux assay: HEK293 wild type cell line counter screen (AID 1920065)
In short: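 Following 18 h incubation at 37 C/5% CO2, plates got calcium dye for 1 h; compounds, ATP or DMSO were then pinned in and fluorescence followed kinetically (480/540 nm).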

[5] = p53 small molecule agonists, cell-based qHTS assay with human liver microsomes (AID 1963577)
In short: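 Cells carrying a p53-responsive bla reporter were rested 5 h (37 C, 5% CO2) before compound transfer. Human liver microsomes plus NADPH, 0.5 mg/mL final apiece, supplied metabolism during the 16 h 37 C exposure.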

[6] = p53 small molecule agonists, cell-based qHTS assay with rat liver microsomes (AID 1963578); note: potency is the fitted concentration of half-maximal effect
In short: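 Fluorescence from a beta-lactamase reporter under a p53 response element was measured after cells had been incubated 16 h at 37 C with test compound and rat liver microsomes plus NADPH (0.5 mg/mL final each).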

[7] = p53 small molecule agonists, cell-based qHTS assay with human liver microsomes: qHTS cell viability counter screen (AID 1963579); note: nearly all actives have a fitted effect of over 45% in size; note: potency is the fitted concentration of half-maximal effect
In short: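 Seed p53RE-bla cells at 4,000 per well; incubate 5 h at 37 C; add compound, human liver microsomes and NADPH; incubate 16 h at 37 C; add CellTiter-Glo; after 30 min at room temperature, read luminescence.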

[8] = molecular target: 5-hydroxytryptamine receptor 2A (Homo sapiens) (UniProt P28223); test: 5-hydroxytryptamine receptor 2A (HTR2A) small molecule agonists, cell-based qHTS assay (AID 1963587); note: nearly all actives have a fitted effect of over 30% in size
In short: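 Kinetic calcium-flux fluorescence (2 min, 1 sec intervals) after compound addition in agonist mode. HTR2A-CHO cells were cultured 18 h, then dye-loaded 1 h at 37 C.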

[9] = molecular target: Muscarinic acetylcholine receptor M1 (Homo sapiens) (UniProt P11229); test: Cholinergic receptor muscarinic 1 (CHRM1) small molecule antagonists, cell-based qHTS assay (AID 1963588); note: nearly all actives have a fitted effect of over 40% in size
In short: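 Compounds were tested at 15 concentrations in three independent runs. Dye-loaded CHRM1-CHO cells were exposed 5 min at room temperature before stimulation by acetylcholine added at 50nM. Intracellular calcium was read kinetically on FDSS for 3 min.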

[10] = molecular target: Muscarinic acetylcholine receptor M1 (Homo sapiens) (UniProt P11229); test: Cholinergic receptor muscarinic 1 (CHRM1) small molecule agonists, cell-based qHTS assay (AID 1963589); note: nearly all actives have a fitted effect of over 35% in size
In short: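 Kinetic fluorescence (1 s intervals) of calcium-sensitive dye in human M1 CHO cells after compound addition; cells pre-incubated 18 h at 37 C/5% CO2 and dye-loaded 1 h.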

[11] = molecular target: Beta-2 adrenergic receptor (Homo sapiens) (UniProt P07550); test: Adrenergic beta2 receptor (ADRB2) small molecule antagonists, cell-based qHTS assay (AID 1963592); note: series mostly up to about 92 µM; nearly all actives have a fitted effect of over 50% in size
In short: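 Assay format: CHO-ADRB2 cells, 18-20hr seeding at 37C/5% CO2, then compound plus 1nM isoproterenol agonist mix for 0.5hr RT. Homogeneous time-resolved fluorescence cAMP detection after 1hr, expressed as 665/615 nm ratio.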

[12] = molecular target: Beta-2 adrenergic receptor (Homo sapiens) (UniProt P07550); test: Adrenergic beta2 receptor (ADRB2) small molecule agonists, cell-based qHTS assay (AID 1963593);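 note: CHO cells stably overexpressing human ADRB2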
In short: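 CHO cells stably over-expressing ADRB2 were plated overnight at 37C, then dosed with compounds plus a stimulation mix containing 100uM IBMX and 25uM Ro-20-1724 for 0.5hr at room temperature. cAMP was measured by HTRF competition, 1hr.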

[13] = molecular target: D(2) dopamine receptor (Homo sapiens) (UniProt P14416); test: Dopamine D2 receptor (DRD2) small molecule agonists, cell-based qHTS assay (AID 1963594); note: nearly all actives have a fitted effect of over 35% in size; note: potency is the fitted concentration of half-maximal effect
In short: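 cAMP accumulation in DRD2-HEK293 cells measured by HTRF after 1 h detection; compounds added 10 min before NKH477 (200nM […]) forskolin-analogue stimulation, 30 min at room temperature, with Ro20-1724 present at 0.1 mM final.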

[14] = molecular target: D(2) dopamine receptor (Homo sapiens) (UniProt P14416); test: Dopamine D2 receptor (DRD2) small molecule antagonists, cell-based qHTS assay (AID 1963595; active = well fitted inhibition curve with a large enough effect in the signal ratio in the repeat runs, with a control signal flat; the % refers to the signal ratio; note: potency is the fitted concentration of half-maximal effect)
In short: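 DRD2-HEK293; 0.1 mM Ro20-1724; cpd 10 min RT; NKH477 200 nM + quinpirole 12 nM, 30 min RT; HTRF cAMP (cAMP-d2/anti-cAMP cryptate), 665/620 nm ratio after 1 h.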

[15] = p53 small molecule agonists, cell-based qHTS assay with rat liver microsomes: qHTS cell viability counter screen (AID 1963580); note: nearly all actives have a fitted effect of over 45% in size; note: potency is the fitted concentration of half-maximal effect
In short: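 Cytotoxicity counter screen: intracellular ATP read by CellTiter-Glo luminescence in the p53 reporter wells. HCT-116 p53RE-bla cells were treated for 16 h at 37 C alongside rat liver microsomes and NADPH, each 0.5 mg/mL final.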

[16] = p53 small molecule agonists, cell-based qHTS assay (AID 1963582; active = well fitted activation curve with a large enough effect in the signal ratio in the repeat runs, not every such curve was filed as active; the % refers to the signal ratio; note: potency is the fitted concentration of half-maximal effect)
In short: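 Measured: fluorescence from cleaved LiveBLAzer substrate. System: p53RE-bla cells, 16 h compound treatment at 37 C, 2 h substrate step at room temperature.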

[17] = molecular target: 5-hydroxytryptamine receptor 2A (Homo sapiens) (UniProt P28223); test: 5-hydroxytryptamine receptor 2A (HTR2A) small molecule antagonists, cell-based qHTS assay (AID 1963586); note: nearly all actives have a fitted effect of over 45% in size
In short: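 CHO cells stably expressing human HTR2A were plated for 18 h at 37 C, then loaded with calcium dye for 1 h. Compounds were preincubated 5 min at room temperature before DOI (4 nM solution) was added. Kinetic fluorescence was read for 3 min.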

[18] = p53 small molecule agonists, cell-based qHTS assay: qHTS cell viability counter screen (AID 1963581); note: nearly all actives have a fitted effect of over 45% in size; note: potency is the fitted concentration of half-maximal effect
In short: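 qHTS counter screen: 16 h compound exposure at 37 C of p53RE-bla HCT-116 cells (4,000 per well, seeded 5 h prior), cell viability by ATP luminescence.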

[19] = cAMP Responsive Elements (CRE) small molecule agonists, cell-based qHTS assay (AID 1963590)
In short: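 Test agents in DMSO were incubated 3 h at 37 C/5% CO2 with CRE-bla HEK 293T cells seeded 18 h earlier; LiveBLAzer B/G FRET substrate was added and read after 2 h at room temperature.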

[20] = cAMP Responsive Elements (CRE) small molecule antagonists, cell-based qHTS assay (AID 1963591; active = well fitted inhibition curve with a large enough effect in the signal ratio in the repeat runs, not every such curve was filed as active; the % refers to the signal ratio)
In short: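 Reporter line CRE-bla HEK 293T in dialyzed-FBS DMEM; cells preincubated 18 h, treated 3 h with compound plus NKH477 (0.25 uM final); LiveBLAzer FRET, 2 h RT.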
% is set by controls: 0 for no effect and ±100 for the full control effect.

Sequence of Gonadotropin-releasing hormone receptor (Homo sapiens) (P30968 whole entry, looked up): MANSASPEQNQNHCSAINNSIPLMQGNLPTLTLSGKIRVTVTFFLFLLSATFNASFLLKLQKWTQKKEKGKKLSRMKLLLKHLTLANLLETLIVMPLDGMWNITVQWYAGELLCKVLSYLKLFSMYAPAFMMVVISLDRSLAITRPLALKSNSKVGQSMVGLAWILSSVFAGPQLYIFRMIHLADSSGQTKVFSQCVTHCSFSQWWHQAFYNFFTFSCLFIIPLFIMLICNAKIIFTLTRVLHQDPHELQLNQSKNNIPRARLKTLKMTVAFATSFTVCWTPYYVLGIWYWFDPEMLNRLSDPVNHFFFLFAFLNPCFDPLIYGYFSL
Sequence of Muscarinic acetylcholine receptor M1 (Homo sapiens) (P11229 whole entry, looked up): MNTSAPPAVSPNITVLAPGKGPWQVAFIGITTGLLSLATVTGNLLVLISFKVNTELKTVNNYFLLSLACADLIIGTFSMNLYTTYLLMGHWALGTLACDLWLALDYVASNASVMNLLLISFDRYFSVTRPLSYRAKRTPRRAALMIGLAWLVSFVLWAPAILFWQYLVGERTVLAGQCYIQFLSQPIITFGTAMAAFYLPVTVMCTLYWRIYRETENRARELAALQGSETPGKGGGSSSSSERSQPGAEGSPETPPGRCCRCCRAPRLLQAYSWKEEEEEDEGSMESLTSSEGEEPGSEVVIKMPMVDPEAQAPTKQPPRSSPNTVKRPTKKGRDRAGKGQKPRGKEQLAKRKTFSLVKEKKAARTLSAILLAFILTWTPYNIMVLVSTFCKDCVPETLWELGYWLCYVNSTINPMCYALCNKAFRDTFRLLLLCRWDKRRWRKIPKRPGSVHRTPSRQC
Sequence of D(2) dopamine receptor (Homo sapiens) (P14416 whole entry, looked up): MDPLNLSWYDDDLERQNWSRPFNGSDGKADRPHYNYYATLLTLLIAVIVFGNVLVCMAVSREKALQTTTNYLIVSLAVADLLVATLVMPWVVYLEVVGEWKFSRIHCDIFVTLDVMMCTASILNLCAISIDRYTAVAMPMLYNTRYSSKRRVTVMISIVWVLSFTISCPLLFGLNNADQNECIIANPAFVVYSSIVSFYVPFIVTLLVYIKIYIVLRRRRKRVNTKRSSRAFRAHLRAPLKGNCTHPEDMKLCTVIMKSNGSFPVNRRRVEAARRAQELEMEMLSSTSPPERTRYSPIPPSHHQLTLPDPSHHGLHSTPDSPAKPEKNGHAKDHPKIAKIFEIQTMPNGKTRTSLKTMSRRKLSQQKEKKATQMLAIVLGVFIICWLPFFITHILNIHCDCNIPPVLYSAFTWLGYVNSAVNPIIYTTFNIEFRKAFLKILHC
Sequence of Beta-2 adrenergic receptor (Homo sapiens) (P07550 whole entry, looked up): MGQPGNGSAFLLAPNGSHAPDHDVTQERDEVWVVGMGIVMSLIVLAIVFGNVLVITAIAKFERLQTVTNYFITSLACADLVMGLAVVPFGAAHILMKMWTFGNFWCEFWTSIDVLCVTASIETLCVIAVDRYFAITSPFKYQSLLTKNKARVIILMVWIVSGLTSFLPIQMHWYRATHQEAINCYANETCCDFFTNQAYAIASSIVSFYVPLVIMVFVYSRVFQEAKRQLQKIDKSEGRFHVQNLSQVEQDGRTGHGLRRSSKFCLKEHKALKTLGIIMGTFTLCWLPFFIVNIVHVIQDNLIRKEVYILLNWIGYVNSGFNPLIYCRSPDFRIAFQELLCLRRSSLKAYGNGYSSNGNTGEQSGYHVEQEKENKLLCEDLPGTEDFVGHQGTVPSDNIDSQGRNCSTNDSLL
Sequence of 5-hydroxytryptamine receptor 2A (Homo sapiens) (P28223 whole entry, looked up): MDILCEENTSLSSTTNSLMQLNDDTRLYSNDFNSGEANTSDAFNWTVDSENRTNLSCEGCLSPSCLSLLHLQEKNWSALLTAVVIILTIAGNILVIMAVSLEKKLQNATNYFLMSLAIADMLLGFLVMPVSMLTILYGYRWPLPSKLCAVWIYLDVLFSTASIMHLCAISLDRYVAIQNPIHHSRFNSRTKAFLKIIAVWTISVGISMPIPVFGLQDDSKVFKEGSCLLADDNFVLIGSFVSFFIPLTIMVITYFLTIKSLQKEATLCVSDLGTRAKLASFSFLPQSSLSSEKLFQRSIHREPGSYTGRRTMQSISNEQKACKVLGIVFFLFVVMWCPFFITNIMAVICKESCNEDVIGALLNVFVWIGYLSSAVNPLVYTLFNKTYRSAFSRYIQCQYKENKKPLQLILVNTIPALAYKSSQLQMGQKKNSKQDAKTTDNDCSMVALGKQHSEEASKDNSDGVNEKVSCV
Sequence of KiSS-1 receptor (Homo sapiens) (Q969F8 whole entry, looked up): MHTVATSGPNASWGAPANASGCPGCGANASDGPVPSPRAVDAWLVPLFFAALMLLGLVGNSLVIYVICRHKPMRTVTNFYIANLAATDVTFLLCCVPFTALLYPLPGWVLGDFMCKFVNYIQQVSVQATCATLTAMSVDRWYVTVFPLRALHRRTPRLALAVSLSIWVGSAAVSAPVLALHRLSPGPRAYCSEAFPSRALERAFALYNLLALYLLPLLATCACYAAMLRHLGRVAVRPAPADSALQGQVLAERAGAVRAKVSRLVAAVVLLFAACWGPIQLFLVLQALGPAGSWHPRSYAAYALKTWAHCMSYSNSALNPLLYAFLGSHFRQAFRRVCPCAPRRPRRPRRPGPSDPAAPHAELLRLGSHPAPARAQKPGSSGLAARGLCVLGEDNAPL

CCCCCCCCS(=O)C(C)Cc1ccc2c(c1)OCO2 (centres undefined)
inactive: Potency [1] | Potency [2] | Potency [3] | Potency [4] | Potency [5] | Potency [6] | Potency [7] | Potency [8] | Potency [9] | Potency [10] | Potency [11] | Potency [12] | Potency [13] | Potency [14]

Oc1ccc(Cl)cc1C1CCCC1
inactive: Potency [1] | Potency [2] | Potency [3] | Potency [4] | Potency [5] | Potency [6] | Potency [15] | Potency [16] | Potency [17] | Potency [10] | Potency [11] | Potency [13]
active: Potency [7] 36.3 µM | Potency [14] 61.1 µM

O=C1OC(=O)c2cc(-c3ccc4c(c3)C(=O)OC4=O)ccc21
inactive: Potency [2] | Potency [3] | Potency [4] | Potency [5] | Potency [6] | Potency [15] | Potency [18] | Potency [16] | Potency [17] | Potency [8] | Potency [10] | Potency [19] | Potency [20] | Potency [11] | Potency [12] | Potency [13] | Potency [14]
active: Potency [1] 48.6 µM

CO[Si](OC)(c1ccccc1)c1ccccc1
inactive: Potency [1] | Potency [2] | Potency [3] | Potency [4] | Potency [5] | Potency [6] | Potency [7] | Potency [18] | Potency [16] | Potency [17] | Potency [8] | Potency [9] | Potency [10] | Potency [19] | Potency [20] | Potency [13] | Potency [14]

CCOc1cccc(-n2cc(C(=O)N3CCN(c4cc(C(=O)O)c5ccccc5c4)CC3)nc2-c2ccc(C)cc2)c1
inactive: Potency [1] | Potency [2] | Potency [3] | Potency [4] | Potency [5] | Potency [6] | Potency [10] | Potency [14]
active: Potency [7] 17.4 µM | Potency [15] 24.6 µM | Potency [18] 24.6 µM | Potency [13] 65.5 µM

CN(C)C(=O)NC1(c2ccccc2)CCN(CCC[C@]2(c3ccc(Cl)c(Cl)c3)CCCN(C(=O)c3ccccc3)C2)CC1
inactive: activity, positive = activation [1] 6.8% [at 19 µM] | activity change [2] -0.446% [at 11.8 µM, stronger effect = higher value] | activation [3] 0.0463% [at 15.8 µM] | activation [4] 0.0814% [at 11.8 µM] | activation [5] 8.31% [at 13.5 µM] | activation [6] 0.0763% [at 13.6 µM] | activity change, negative = cytotoxicity [7] -5.88% [at 13.5 µM] | activity change, negative = cytotoxicity [15] -4.37% [at 13.5 µM] | activation [16] -4.21% [at 13.5 µM] | activity, negative = inhibition [17] 9.02% [at 12.7 µM] | activation [8] 1.46% [at 15.9 µM] | activity, negative = inhibition [9] -18.4% [at 12.6 µM] | activation [10] 0.44% [at 15.8 µM] | activity change, negative = inhibition [11] 9.65% [at 19 µM] | activation [12] 0.625% [at 19 µM] | activation [13] -11.2% [at 19 µM] | activity change, negative = inhibition [14] 3.81% [at 18.9 µM]

NC(=O)c1nc(-c2cccc(-c3cc(F)ccc3OCC(F)(F)C(F)(F)F)c2)n[nH]1
inactive: Potency [1] | Potency [2] | Potency [3] | Potency [4] | Potency [5] | Potency [6] | Potency [7] | Potency [17] | Potency [8] | Potency [9] | Potency [10] | Potency [11] | Potency [13] | Potency [14]

COc1ccc(N=Nc2cc(C)c(N=Nc3ccc(S(=O)(=O)O)cc3)cc2OC)cc1
inactive: Potency [1] | Potency [2] | Potency [3] | Potency [4] | Potency [5] | Potency [6] | Potency [7] | Potency [18] | Potency [16] | Potency [17] | Potency [9] | Potency [10] | Potency [19] | Potency [13] | Potency [14]

CCCCCc1ccc(O)cc1
inactive: Potency [2] | Potency [3] | Potency [4] | Potency [5] | Potency [6] | Potency [7] | Potency [18] | Potency [17] | Potency [19] | Potency [12] | Potency [13] | Potency [14]
active: Potency [1] 34.4 µM

CC(=O)CC(=O)c1ccccc1
inactive: Potency [2] | Potency [3] | Potency [4] | Potency [5] | Potency [6] | Potency [7] | Potency [15] | Potency [17] | Potency [8] | Potency [9] | Potency [10] | Potency [20] | Potency [11] | Potency [13] | Potency [14]
active: Potency [1] 54.8 µM

CCCCCCCC/C=C\CCCCCCCC(=O)N(C)CC(=O)O
inactive: Potency [2] | Potency [3] | Potency [4] | Potency [5] | Potency [6] | Potency [7] | Potency [15] | Potency [16] | Potency [17] | Potency [9] | Potency [10] | Potency [11] | Potency [12] | Potency [13] | Potency [14]
active: Potency [1] 54.5 µM

Oc1c(Cl)cc(Cl)c2cccnc12
active: Potency [1] 0.188 µM
inactive: Potency [2] | Potency [3] | Potency [4] | Potency [5] | Potency [6] | Potency [7] | Potency [15] | Potency [18] | Potency [17] | Potency [8] | Potency [10] | Potency [11] | Potency [13]

CNC(=S)NC
inactive: Potency [1] | Potency [2] | Potency [3] | Potency [4] | Potency [5] | Potency [6] | Potency [7] | Potency [15] | Potency [17] | Potency [9] | Potency [10] | Potency [11] | Potency [12] | Potency [13]

CNCC[C@@H](Oc1ccccc1C)c1ccccc1
inactive: Potency [1] | Potency [2] | Potency [3] | Potency [4] | Potency [5] | Potency [6] | Potency [7] | Potency [15] | Potency [16] | Potency [8] | Potency [10] | Potency [20] | Potency [13]

CO[C@@]12[C@H](COC(N)=O)C3=C(C(=O)C(C)=C(N)C3=O)N1C[C@@H]1N[C@@H]12
active: Potency [1] 11.9 µM | Potency [6] 4.46 µM | Potency [16] 15.8 µM
inactive: Potency [2] | Potency [3] | Potency [4] | Potency [5] | Potency [7] | Potency [18] | Potency [19] | Potency [20]

CC(Cc1ccc(O)c(O)c1)C(C)Cc1ccc(O)c(O)c1 (centres undefined)
active: Potency [1] 68.6 µM
inactive: Potency [2] | Potency [3] | Potency [4] | Potency [5] | Potency [6] | Potency [7] | Potency [18] | Potency [10] | Potency [13] | Potency [14]
